Bioassay records from PubChem.
Shown is part of a subset that was picked to be rich in hits.
Pf Dd2 inh – Plasmodium falciparum Dd2 growth inhibition | P. falciparum Dd2 growth, SYBR Green, 72 h | Potency, µM (doses to about 28.9 µM), inactives show top-dose activity, negative = inhibition, most hits filed as inhibitors | actives 4.3% (n = 120,000); active means well fitted inhibition curve with a large enough effect;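 further: plate controls were DMSO vehicle for no effect and reference drug for full effect; nearly all actives have a fitted effect of over 65% in size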
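Readout: SYBR Green fluorescence, 485 nm excitation, 535 nm emission, after ~16 h lysis at 37C. Before that, Dd2-infected red cells (2.5% hematocrit) grew 72 h with compound, 29 uM top final concentration.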
* = called active by the depositor; i = inactive; [ ] = remark or other dose. Potency means the concentration at half of the fitted maximal effect.

SMILES	Pf Dd2 inh
COc1ccc2[nH]cc(CCNC(=O)Nc3c(C)cccc3C)c2c1	i
CCCCOc1ccccc1C1CC(=O)Nc2ccc3ccccc3c21 (stereo not given)	14.1µM*
Cc1cccc(OCC(=O)NCCn2cccc2-c2nc(-c3ccc4c(c3)OCO4)no2)c1	i
CCc1ccccc1NC(=O)Cn1nnc(C(=O)NCc2ccccc2Cl)c1N	-5.7%
OC[C@@H](O)CNc1nccc(C2(c3ccccc3Cl)CCNCC2)n1	25.4%
CC(=O)Nc1cccc(NC(=O)CSc2ccc(-c3sc(-c4ccccc4)nc3C)nn2)c1	8.91µM*
COc1ccc(CCNC(=O)CN2C(=O)NC(c3ccccc3Cl)C3=C2COC3=O)cc1OC (stereo not given)	i
COc1ccc(-c2nc3c(c(=O)[nH]2)CCN(S(=O)(=O)C2CC2)C3)cc1	-15.1%
O=C(c1ccc2cc[nH]c2c1)N1CCC2(CC1)CC(O)CCO2 (stereo not given)	-16.0%
CNC(=O)CCn1ncc2cc(OC3CCc4cccc(-c5ccccc5)c43)ccc21 (stereo not given)	2.82µM*
Cc1ccc(OCC(=O)c2ccc3c(c2)N(C(C)C(=O)NCC2CCCO2)C(=O)CO3)cc1C (stereo not given)	i
Cc1ccc(C)c(N2CCN(C(=O)C3CCN(S(=O)(=O)c4ccc5[nH]c(=O)oc5c4)CC3)CC2)c1	5.62µM*
CN(C)C1CCCN(C(=O)c2csc3c2CCCC3)CC1 (stereo not given)	-8.8%
COc1ccc(C)cc1NC(=O)N1CCCC2(C1)Nc1cccnc1NC2=NC1CCCC1 (stereo not given)	1.26µM*
COc1cccc(NC(=O)[C@@H]2C[C@@H](c3ccc(F)cc3)N(CCOc3ccccc3)C2)c1	-10.5%[44.1 µM]
COc1ccc(CNC(=O)CC[C@]23CC[C@](C)(O)C[C@H]2C(C)(C)C[C@@H]3NC(=O)CC(C)(C)C)cc1	i
CC[C@H]1CN(C(=O)c2ccc(F)cc2)CC[C@H]1CC(=O)O	-16.4%[44.1 µM]
O=[S+]([O-])(Nc1cccnc1)c1ccc2c(c1)OCCN(CC1CCOCC1)C2	2.6%[44.1 µM]
Cc1ccc(NC2=N[C@H]3[C@@H](O)[C@H](O)C[C@H](C(=O)N(C)Cc4ccccc4)[C@H]3S2)cc1	-5.0%[44.1 µM]
O=Cc1ccccc1Oc1ccc(F)c(Cl)c1	-6.3%[44.1 µM]
O=C(NCc1ccncc1)c1cc2n(n1)CC(c1ccc(Br)cc1)OC2 (stereo not given)	i
COCCN1C(=O)c2ccccc2C(C(=O)Nc2nnc(C)s2)C12CCCCC2 (stereo not given)	-15.7%
COCCNC(=O)[C@@H]1C[C@@H](O)CN1C1CCN(C(=O)COc2cccc(C)c2)CC1	-5.2%
CC(=O)NC[C@@H]1C=C(C)[C@H](CC(=O)N2CCN(C(C)=O)CC2)C[C@H]1C(C)C	-12.2%[44.1 µM]
COc1ncccc1-c1nc(N2CCOCC2)cc2c1CN(CC(F)(F)F)C2=O	76.7%[44.1 µM]
SMILES	Pf Dd2 inh
COC(=O)[C@@H]1Cc2ncn(Cc3ccc(Cl)cc3)c2CN1S(=O)(=O)c1cccs1	-26.1%
CC(C)CCN1CC[C@@H]2OCC(=O)N(Cc3c[nH]c4ccccc34)[C@H]2CC1	i
Cn1cnnc1CC1CCN(C(=O)Nc2ccccc2)C1 (stereo not given)	-0.5%
CCCc1nnc(NC(=O)C2CC(=O)N(c3n[nH]c4ccccc34)C2)s1 (stereo not given)	-13.5%
COc1ccc(C(=O)NC2CCCN(c3cc(-c4ccc(F)cc4)[nH]n3)C2)cc1 (stereo not given)	-10.8%
CN(C)C[C@@H]1CN(C)C[C@H]1NC(=O)c1nn(C)c2ccccc12	17.7%
CC(C)Nc1ccnc(N2CCN(Cc3ccccc3F)C(CCO)C2)n1 (stereo not given)	-22.4%
Cc1nc2c(C(=O)NCCc3ccc(Cl)cc3)c[nH]n2c(=O)c1Cc1ccccc1F	29.6%
COCCN1C(=O)[C@@H]2C[C@@H](CN2Cc2ccc3ccccc3n2)Oc2ccccc21	-9.7%[44.1 µM]
COc1ccc(/C=C\c2onc(C)c2S(=O)(=O)N2CCC(C(=O)Nc3cccc(C)c3C)CC2)cc1	2.82µM*
CCS[C@H]1CCN2C(=O)c3cc(-c4ccccc4)ccc3NC(=O)[C@H]12	11.2µM*
O=C(c1cccs1)N1CCCC(n2cc(-c3nc(-c4ccccc4)no3)nn2)C1 (stereo not given)	-2.5%
Cc1ccc(NC(=O)CN2C(=O)c3ccccc3Sc3ccc(C(=O)N4CCOCC4)cc32)cc1C	-25.0%
Cc1ccc(CN2C(=O)NC3(CCN(C(=O)c4ccncc4)CC3)C2=O)cc1	7.6%
COc1cc(C2c3c(-c4c(C)cc(C)cc4O)n[nH]c3C(=O)N2CCO)cc(OC)c1OC (stereo not given)	i
O=C(NCC1CCCCC1)c1ccc2c(c1)N(S(=O)(=O)c1ccccc1)CC2	4.47µM*
Cc1ccc(CN(C(=O)c2ccco2)c2ccc(CC(=O)N3CCCC3)cc2)cc1	-10.0%
CCc1cccc(-n2c(=O)c3cccnc3n2CC(=O)NCc2ccccc2Cl)c1	2.24µM*
CCOC(=O)C1CCN(C(=O)Cc2ccc(N(Cc3ccccc3)C(=O)c3ccco3)cc2)CC1	1.41µM*
CCN1CCN(C(c2ccc(OC)cc2)c2c(O)cc(C)n(CCOC)c2=O)CC1 (stereo not given)	i
O=C(Cn1ncc2c3ccccc3n(Cc3ccc(Cl)cc3)c2c1=O)NCCCc1ccccc1	33.8%[0.594 µM]
CC(C)c1ccc(CNC(=O)c2ccc(CN3C(=O)NC4(CCOCC4)C3=O)cc2)cc1	-1.6%
